Rows were chosen to be rich in hits. Some 12% of all compounds tested hit in one or more screens of this group.
AmpC inh no detg: inhibitors of E. coli AmpC beta-lactamase without detergent | AmpC nitrocefin hydrolysis, absorbance 480 nm, 0.0001% Triton | AID 485341 | hit rate 0.52% among 330,000 | Potency, µM (highest dose often 57.1 µM), usual class: inhibitors; note: nearly all actives have a fitted effect of over 20% in size
Target sequence (P00811 whole entry, looked up): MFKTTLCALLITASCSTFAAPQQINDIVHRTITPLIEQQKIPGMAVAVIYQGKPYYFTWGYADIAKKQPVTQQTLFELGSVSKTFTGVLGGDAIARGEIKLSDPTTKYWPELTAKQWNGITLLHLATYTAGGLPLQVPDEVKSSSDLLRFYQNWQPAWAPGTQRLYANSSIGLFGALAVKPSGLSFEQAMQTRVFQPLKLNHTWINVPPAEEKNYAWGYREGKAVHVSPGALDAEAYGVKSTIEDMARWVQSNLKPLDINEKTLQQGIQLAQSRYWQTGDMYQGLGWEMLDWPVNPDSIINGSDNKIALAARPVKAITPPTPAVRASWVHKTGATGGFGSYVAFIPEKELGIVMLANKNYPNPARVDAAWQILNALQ
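AmpC (5.3 nM in the dispensed reagent) in 20 mM phosphate pH 7.0 with 0.01% (detergent screen) or 0.0001% Triton X-100 was preincubated with compounds for 15 min at room temperature. Nitrocefin was then added from an 800 uM solution, and hydrolysis was followed at 480 nm.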
Pf growth 48h: inhibits P. falciparum growth in the first generation, 48 h; P. falciparum luciferase growth in erythrocytes, 48 h; Potency, µM (doses to about 28.7 µM), usual class: inhibitors; hit rate 5.9% among 310,000; AID 504832
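Firefly luciferase activity from engineered P. falciparum reports growth; inhibitors lower the luminescent signal. Cultures contained 2% hematocrit erythrocytes at 0.1% final parasitemia.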
Sm TGR inh: inhibitors of Schistosoma mansoni thioredoxin glutathione reductase. hit rate 3% among 360,000. Q962Y6. Potency, µM (series often up to 114 µM), most hits filed as inhibitors. purified TGR, DTNB reduction, TNB absorbance 405 nm; note: nearly all actives have a fitted effect of over 60% in size
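TGR 20 nM + NADPH 100 uM (dispensed conc.), cpd preinc 15 min RT; start with NADPH (500 uM addition) then DTNB (15 mM addition). Kinetic TNB absorbance, 405 nm filter. Four-parameter Hill fit across titration.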
Pf growth 96h: P. falciparum growth inhibition at 96 hour, primary screen for plastid delayed-death inhibitors. P. falciparum luciferase reporter growth, 96 h. Potency, µM (highest dose often 28.7 µM), usual class: inhibitors. hit rate 6.9% among 320,000
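Readout is luminescence from an integrated firefly luciferase in P. falciparum. Red cells, 2% hematocrit and 0.05% parasitemia final, were cultured with compound through two parasite generations (96 hours) at 37 C, 5% CO2.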
AmpC inh detg: AmpC beta-lactamase inhibition with detergent present; AmpC hydrolysis of nitrocefin, absorbance 480 nm, 0.01% Triton; P00811; AID 485294; Potency, µM (top dose mostly 114 µM), actives largely listed as inhibitors; hit rate 0.041% among 370,000; note: nearly all actives have a fitted effect of over 25% in size
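AmpC (5.3 nM in the dispensed reagent) in 20 mM phosphate pH 7.0 with 0.01% (detergent screen) or 0.0001% Triton X-100 was preincubated with compounds for 15 min at room temperature. Nitrocefin was then added from an 800 uM solution, and hydrolysis was followed at 480 nm.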
SARS PLP yeast: blocks SARS-CoV papain-like protease in a yeast assay. S. cerevisiae expressing SARS-CoV PLpro, growth rescue. Potency, µM (top dose mostly 32.9 µM), actives largely listed as activators. hit rate 0.19% among 330,000. AID 485353; calls by dose curve; note: nearly all actives have a fitted effect of over 55% in size
Numbers stand for hits; . = inactive; ? = inconclusive; / = no result given; ! = not active in a repeat. Unless noted, calls come from the whole dose curve; as a rule, active = well fitted curve in the direction sought with a large enough effect; inconclusive = small, poorly fitted or top-dose-only effect, or another doubt; inactive = no such curve, though single readings can be large; an effect the other way counts as inactive or inconclusive.

SMILES	AmpC inh no detg	Pf growth 48h	Sm TGR inh	Pf growth 96h	AmpC inh detg	SARS PLP yeast
CN1CCC(N(C)S(=O)(=O)c2ccc(NC(=O)c3ccc(S(=O)(=O)N(C)C)cc3)cc2)CC1	.	/	/	/	/	.
CN(C)c1ccc(NC(=O)c2cccc(C(=O)Nc3ccc(N(C)C)cc3)n2)cc1	.	?	.	8.28µM	.	.
C#CCOCCOCCOCCNc1nc(N2CCN(C(=O)C(Cc3ccc(O)cc3)n3cc(C(N)C(C)CC)nn3)CC2)nc(N2CCN(C(=O)C(Cc3ccc(O)cc3)n3cc(C(N)C(C)CC)nn3)CC2)n1 (centres undefined)	.	9.3µM	.	9.3µM	.	.
Cc1nc2ccccc2n1C1CCN(CC(=O)Nc2ccccc2Br)CC1	.	12µM	.	.	.	.
COc1ccc(N2CC(NC(=O)c3cc4ccccc4o3)CC2=O)cc1OC (centres undefined)	/	/	.	/	.	/
CC(=O)Nc1ccc(SC[C@H](CC(C)C)N2CCN(CCc3ccccc3)CCC2=O)cc1	.	9.3µM	?	7.4µM	.	.
Nc1cc(=O)n(Cc2ccccc2)c(=O)n1-c1ccc(F)cc1	.	.	.	?	.	.
CCN(CC)CCNC(=O)c1ccc(NC(C)=O)cc1	.	.	.	.	.	.
CC1CCN(C(=O)c2[nH]cnc2C(=O)N[C@@H](Cc2ccccc2)C(=O)OC(C)(C)C)CC1	.	.	.	.	.	.
Cc1cc(NC(=O)c2ccc(COc3ccc(Cl)c(C)c3)o2)no1	.	.	.	9.28µM	?	.
O=C(COc1ccc(Cl)cc1)NCc1nnc(SCC(=O)N2CCCc3ccccc32)o1	.	/	.	.	.	.
COc1ccc(S(=O)(=O)N2CCN(CC(=O)Nc3cccc(OC)c3)CC2)cc1	.	.	.	13.1µM	?	?
CC(C)CN1C(=O)NC(NC(=O)c2ccco2)(C(F)(F)F)C1=O (centres undefined)	.	.	.	?	.	.
COc1cccc(CNC(=O)CCC2CCCN(C(=O)c3cccc(Cl)c3)C2)c1 (centres undefined)	.	.	.	.	.	.
CCC(C)C(NC(=O)c1ccccc1NC(=O)c1ccco1)C(=O)NC1CCCCC1 (centres undefined)	.	9.3µM	.	.	.	.
CCOc1ccc(CN2CCNC(=O)C2CC(=O)O)cc1 (centres undefined)	.	.	.	.	.	.
CC(C)C(c1nnnn1CC1CCCO1)N1CCN(C2CCCC2)CC1 (centres undefined)	.	.	.	13µM	?	.
Cc1ccc(/C=N\Nc2nc3ccc(Cl)cc3[nH]2)o1	.	2.62µM	.	2.33µM	.	.
COc1ccc(-c2nc3n(n2)C(c2ccccc2F)C(C(=O)Nc2cccnc2)=C(C)N3)cc1OC (centres undefined)	/	/	.	/	.	/
COc1cc(CCCN2C(N)=NC[C@H]2Cc2ccc(O)cc2)cc(OC)c1OC	.	8.3µM	.	2.3µM	.	.
CCC(=O)N(Cc1ccc(S(N)(=O)=O)cc1)C1CC(=O)N(c2ccc(OC)cc2)C1=O (centres undefined)	?	.	28µM	?	.	.
O=C(N1CCCCC1)C1(c2ccccc2)CCOCC1	.	.	.	12µM	?	.
COC(=O)[C@H](Cc1ccccc1)NC(=O)C1(OC(C)=O)CC(OC(C)=O)C(OC(C)=O)C(OC(C)=O)C1 (some centres undefined)	.	.	.	.	.	.
CCC(C)Nc1nc(N)c([N+](=O)[O-])c(Nc2ccccc2OC)n1 (centres undefined)	.	12µM	.	10µM	.	.
CNC(=S)Nc1ccc2nc(C)c(C)nc2c1	.	.	31.6µM	.	.	.
SMILES	AmpC inh no detg	Pf growth 48h	Sm TGR inh	Pf growth 96h	AmpC inh detg	SARS PLP yeast
CN(C)c1oc(-c2ccccc2Cl)nc1S(=O)(=O)c1ccccc1	.	/	.	6.6µM	.	.
CCCn1c(=O)n(-c2ccccc2Cl)c(=O)c2sc3ccccc3c21	/	/	?	/	.	/
CCC(C)NC(=O)c1cn(CC)c2ccc(S(=O)(=O)N3CCCCCC3)cc2c1=O (centres undefined)	.	?	.	13µM	.	.
Cc1nn(-c2ccc(N3CCCC3)nn2)c(C)c1CCC(=O)Nc1ccc(F)cc1F	/	/	.	/	.	/
COc1ccc(-n2c(CCC(=O)O)ccc2-c2ccccc2)cc1	.	.	40µM!	.	.	.
FC(F)(F)c1ccc(C2[C@H]3CN(CC4CCCCC4)[C@H](c4ccccc4)C34CC2(c2cccnc2)C4)cc1 (some centres undefined)	.	3.3µM	.	3.3µM	.	.
O=C(Nc1ccccc1)Nc1ccc2snnc2c1	.	?	.	3.29µM	.	.
CCCCCCC[n+]1ccc(-c2cc[n+](CCCCCCC)cc2)cc1	.	0.415µM	.	0.329µM	.	.
COc1ccccc1NC(=O)CSC1=Nc2ccccc2C2=NC(CCC(=O)NCc3ccco3)C(=O)N12 (centres undefined)	/	/	.	/	.	/
Cc1cnc(NC(=O)c2ccc(-c3ccc([N+](=O)[O-])cc3)o2)s1	.	?	.	6.57µM	?	.
Cc1ccc(CSc2nc3ccc(NC(=O)C(C)C)cc3s2)cc1	/	/	.	/	.	/
O=C1c2ccc3c4c(ccc(c24)C(=O)N1c1cccc(O)c1)C(=O)N(c1cccc(O)c1)C3=O	.	1.9µM	.	1µM	.	.
COc1cccc(NC(=O)c2cccs2)c1	.	.	.	?	?	.
CC(C)n1c(=O)c(C=Nc2ccc(F)cc2)c(O)n(Cc2ccco2)c1=O	.	15µM	.	?	.	.
COCCNC(=S)N1CCN(c2nc(-c3ccccc3)cs2)CC1	.	.	.	11.7µM	?	.
O=c1cc(COc2ccccc2[N+](=O)[O-])nc2sccn12	.	.	.	?	.	.
CCCCNC(=O)c1ccc(CS(=O)(=O)c2ccc(C)cc2)o1	.	.	45µM	.	.	.
CC(=O)CSc1ccc(-c2nc3cc(C)c(C)cc3[nH]2)cn1	.	.	.	.	.	.
CC(/C=N/NC(=O)c1cccnc1)=C\c1ccco1	.	.	50µM	/	?	.
N=c1c2ccccc2nnn1-c1cccc(C(F)(F)F)c1	.	13.1µM	.	?	.	.
CCCCOC(=O)c1[nH]c2c(c1C)C(=O)CC(c1cc(OC)c(OC)c(OC)c1)C2 (centres undefined)	32µM	2.9µM	.	.	?	.
NC(=O)c1ccc(NC(=O)COC(=O)CCC(=O)c2ccc(Cl)cc2)cc1	.	.	50µM	.	.	.
CCOC(=O)C1CCCN(C(=O)c2cccc(S(=O)(=O)N3CCCC3)c2)C1 (centres undefined)	.	?	.	?	?	.
Cc1c(NC(=O)CCC(=O)N2CCCCC2)c(=O)n(-c2ccccc2)n1C	.	.	.	0.83µM	?	.
CCCCCNC(=O)c1ccc2c(=O)n(CCc3ccccc3)c(=O)[nH]c2c1	/	/	.	/	.	/
CC(=O)Nc1ccc(N2CCCCC2)cc1	.	.	.	.	.	.
Cc1occc1C(=O)N1CCN(c2ccc(Cl)cc2)CC1	.	.	?	4.7µM	.	.
Nc1c(C(=O)CSc2nnc(N3CCOCC3)n2-c2cccc(F)c2)c(=O)[nH]c(=O)n1C1CC1	.	?	.	?	?	.
C=CCn1c(SCC(=O)c2c(N)n(C)c(=O)n(C)c2=O)nnc1-c1ccccc1F	.	.	.	?	.	.

Bioassay records: PubChem BioAssay, National Center for Advancing Translational Sciences (NCATS)
